In PubChem BioAssay (NCATS) one finds outcome and Potency data, which are given here for five molecules.

Inconclusive results are not listed. A call without a number means that no potency is given here. The source made the active and inactive calls. Unless noted, the call rests on the fitted dose curve; in most records, active means well fitted curve in the direction sought with a large enough effect; inconclusive means small, poorly fitted or top-dose-only effect, or another doubt; inactive means no such curve, though single readings can be large; an effect the other way counts as inactive or inconclusive.

For assay [1], the target named is Pyruvate kinase PKM (Homo sapiens) (UniProt P14618). Nature of the assay: qHTS Assay for Activators of Human Muscle Pyruvate Kinase (AID 954; active means well fitted curve in the direction sought with a large enough effect, not every such curve was filed as active). An outline of the steps:
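Purified human PKM2 (0.1 nM) with 0.5 mM PEP (Km) and 0.1 mM ADP in 50 mM imidazole pH 7.2, KCl, MgCl2, 1 h at room temperature; ATP formed read by coupled luciferase luminescence. Normalized to no-enzyme/110 uM thiadiazolimine inhibition; 0.3 nM enzyme column for activation.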
On the technique in general: qHTS replaces the single test concentration by a dilution series.

Assay [2] concerns the target Muscarinic acetylcholine receptor M1 (Rattus norvegicus) (UniProt P08482). Put plainly: qHTS Assay for Antagonists of Acetylcholine Muscarinic M1 Receptor: Kinetic Measurement of Intracellular Calcium Response (AID 943).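 Further: Fluo-4 calcium signal as peak divided by basal fluorescence over 4 min; series mostly up to about 35 µM; nearly all actives have a fitted effect of over 75% in size.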 The procedure, abridged:
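Intracellular calcium flux, recorded with Fluo-4 in a kinetic plate reader, served as signal; the response to carbachol at EC80 (100 nM final) was taken as maximal over minimal fluorescence after a 10 min compound pre-incubation in rat M1-CHO cells.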

Assay [3] shares this target. Nature of the assay: qHTS Assay for Antagonists of Acetylcholine Muscarinic M1 Receptor: Measurement of IP-One Response (AID 944). Further: nearly all actives have a fitted effect of over 75% in size. The procedure, abridged:
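Steps: plate transfected CHO-M1 cells overnight; add test compound, 10 min; add carbachol (200 nM, EC80) in stimulation buffer with LiCl; incubate 30 min; add labelled IP1 tracer and anti-IP1 antibody in lysis buffer; read HTRF after 10 min.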

The nature of assay [4]: MultiTox-Fluor Cytotoxicity Assay - LYMP1-001 - Dead Cells (AID 946).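 Further: cells exposed to compound for 16 h.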 The procedure, abridged:
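LYMP1-001 lymphoblastoid cells (2500/well) treated 16 h at 37 C. Dead-cell protease cleavage of bis-AAF-R110 read at Ex/Em 485/520. Normalized to DMSO and 15 uM tetraoctylammonium bromide; AC50 from Hill fits.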

The nature of assay [5]: MultiTox-Fluor Cytotoxicity Assay - LYMP1-001 - Live Cells (AID 947).
Assay [6] can be described thus: MultiTox-Fluor Cytotoxicity Assay - LYMP1-002 - Live Cells (AID 955).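 Further: cells exposed to compound for 16 hours.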 An outline of the steps:
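Cytotoxicity in the human lymphoblastoid line LYMP1-002 is measured as loss of live-cell protease activity after 16 h treatment in complete culture medium. AC50 is derived from Hill-equation fits of qHTS concentration-response data.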

The nature of assay [7]: MultiTox-Fluor Cytotoxicity Assay - LYMP1-002 - Dead Cells (AID 960).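 Further: cells exposed to compound for 16 h at 37 °C; nearly all actives have a fitted effect of over 60% in size.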 The procedure, abridged: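 Acute cytotoxicity in a human lymphoblastoid line is scored as rising dead-cell protease signal after 16 hr exposure at 37 C, measured fluorometrically (485/520).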

Muscarinic acetylcholine receptor M1 (Rattus norvegicus), sequence (P08482 whole entry, looked up): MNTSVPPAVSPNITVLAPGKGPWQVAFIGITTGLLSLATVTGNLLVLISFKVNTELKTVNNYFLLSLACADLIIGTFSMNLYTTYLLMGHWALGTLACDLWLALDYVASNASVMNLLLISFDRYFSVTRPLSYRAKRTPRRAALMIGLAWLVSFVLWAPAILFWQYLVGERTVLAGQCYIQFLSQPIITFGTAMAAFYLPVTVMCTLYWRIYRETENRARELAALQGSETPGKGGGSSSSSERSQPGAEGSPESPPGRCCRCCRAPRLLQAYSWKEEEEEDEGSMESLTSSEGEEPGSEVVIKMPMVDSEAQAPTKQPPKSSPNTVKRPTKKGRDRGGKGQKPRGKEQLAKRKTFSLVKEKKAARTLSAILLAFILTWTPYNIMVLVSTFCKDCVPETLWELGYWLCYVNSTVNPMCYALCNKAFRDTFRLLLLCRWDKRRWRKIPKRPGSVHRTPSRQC
Pyruvate kinase PKM (Homo sapiens), sequence (P14618 whole entry, looked up): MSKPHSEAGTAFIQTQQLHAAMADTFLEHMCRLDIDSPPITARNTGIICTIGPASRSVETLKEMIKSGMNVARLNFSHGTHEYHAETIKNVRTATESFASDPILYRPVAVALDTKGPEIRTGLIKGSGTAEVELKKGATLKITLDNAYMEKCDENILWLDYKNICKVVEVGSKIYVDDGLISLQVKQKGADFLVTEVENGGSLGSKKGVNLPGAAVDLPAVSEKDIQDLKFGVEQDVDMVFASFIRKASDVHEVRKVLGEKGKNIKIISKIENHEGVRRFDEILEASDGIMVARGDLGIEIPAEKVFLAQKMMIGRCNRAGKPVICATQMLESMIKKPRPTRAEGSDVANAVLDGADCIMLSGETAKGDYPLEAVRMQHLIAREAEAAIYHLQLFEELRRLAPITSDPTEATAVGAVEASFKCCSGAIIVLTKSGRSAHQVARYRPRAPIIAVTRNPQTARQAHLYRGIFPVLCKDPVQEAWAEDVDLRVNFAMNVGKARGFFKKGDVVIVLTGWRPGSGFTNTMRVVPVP

On to `CC(=O)[C@H]1CC[C@H]2[C@@H]3CCC4=CC(=O)CC[C@]4(C)[C@H]3CC[C@]12C`, for which the call in assay [1] was inactive.
On to `OCc1ccc(-c2nn(Cc3ccccc3)c3ccccc23)o1`, for which the result in assay [2] was inactive.
Take `Cc1ccc(S(=O)(=O)N[C@@H](Cc2ccccc2)C(=O)CCl)cc1`: the outcome in assay [2] and in assay [3] was inactive.
As to `N[C@@H](Cc1ccc(O)c(O)c1)C(=O)O`, in assay [3], the molecule was classed as inactive.
As to `N=C(N)c1ccc(OCCCCCOc2ccc(C(=N)N)cc2)cc1`, the Potency result in assay [4], in assay [5], in assay [6] and in assay [7] was “inactive” each time.
